Bioassay records (PubChem BioAssay)
Pf apPOL inh: Pf-apPOL DNA polymerase inhibition; Recombinant Pf-apPOL, molecular beacon fluorescence, 1.5 h; inhibition, % at 10 µM; hit rate 0.25% among 210,000; AID 1794808
mHTT CaM bind: disrupts binding of mutant huntingtin to calmodulin; P42858; AlphaScreen His-mHTT/GST-CaM binding, luminescence; inhibition, % at 15 µM; hit rate 3.6% among 190,000;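 further: 0% = both proteins with DMSO and 100% = one protein alone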
* = called active by the depositor; i = inactive; nt = not tested or not shown; ! = a repeat was not active. A selection: hits, their analogues and other compounds. The true share with any hit is near 3.5%. No stated cut-off is given here; in the data, active means inhibition above about 50%; inactive means the rest.

SMILES | Pf apPOL inh | mHTT CaM bind
COc1ccc(CNCc2ccc(C)cc2C)c(OC)c1 | -1.7 | -2.5
O=C(C1CCN(c2ncnc3c2oc2ccccc23)CC1)N1CCCC1 | -7.2 | -0.6
COc1ccccc1NC(=O)CN(C)S(=O)(=O)c1ccc2[nH]c3c(c2c1)CCCC3 | -1.1 | 46.3
CCOc1ccc(/C=C2\SC(=N)N(c3ccc4c(c3)OCO4)C2=O)cc1OC | -6.2 | 11.0
O=C(NCCc1csc(-c2cccc(F)c2)n1)Nc1c(F)cccc1F | -5.7 | -6.7
O=C(c1ccc(F)c(F)c1)N1CCCN(Cc2nc3ccc(Cl)cc3o2)CC1 | -7.2 | 60.1*
COc1ccc(C(=O)NCCc2c[nH]c3ccccc23)cc1 | -5.8 | 1.5
N#CC1=C(N)OC(c2ccccc2)=C(n2cnc([N+](=O)[O-])c2)C1c1cccnc1 (stereo unspecified) | -2.1 | -1.0
Cc1cc2[nH]c(C(=O)Nc3cccc(Cl)c3C)c(CN3CCOCC3)c2s1 | 14.9 | 35.8
Cc1onc(-c2ccccc2Cl)c1C(=O)Nc1cccc2ccc(-n3ccnc3)nc12 | 5.7 | 42.7
Cn1nc(-c2nc(-c3ccccc3)no2)c2c1CCN(C(=O)NC1CCCCC1)C2 | -3.0 | 3.4
Cc1c(CC(Cl)(Cl)Cl)c2c(n1-c1ccc([N+](=O)[O-])cc1)CCCC2=O | -8.1 | 73.0*
CCCc1cc(=O)oc2cc(C)cc(OC(C)C(=O)NCCC(=O)O)c12 (stereo unspecified) | -2.6 | -0.4
O=C(NC1CCCC1)N1CCC2(CC1)Nc1cc(F)ccc1-n1cccc12 | -4.9 | 29.4
Cc1ccc(-c2csc(=Nc3ccccc3)n2CCO)cc1 | -6.1 | 52.0*
CCC(=O)NC(c1ccc(OC)c(OC)c1)c1ccc2cccnc2c1O (stereo unspecified) | 94.1*! | 100.0*
Cn1nnc2c(SCC(=O)c3ccc(Cl)cc3)ncnc21 | -1.1 | -0.1
CCCn1cc2c3c(cccc31)CN(C(=O)NCc1ccc(OC)cc1)CC2 | -2.5 | 18.4
O=C(NCc1ccc(F)cc1)N1CCC2(CC1)Nc1cc(F)ccc1-n1cccc12 | 2.3 | 59.1*
CCCCOc1ccc(C(=O)Nc2ccc(-c3nc(C)no3)cc2)cc1 | -0.5 | -16.5
Cc1ccc(-c2cc3n(n2)CCCN(C(=O)CCC(=O)c2ccc(F)cc2)C3)cc1 | -3.2 | 18.2
O=C1CC(c2cccs2)CC(O)=C1C=NCCN1CCNCC1 (stereo unspecified) | 9.6 | 0.0
c1ccc(CCn2c(-c3ccccc3)csc2=Nc2ccccc2)cc1 | nt | 1.2
O=S(=O)(NCCCc1nc2ccccc2[nH]1)c1ccc(Cl)cc1 | -7.4 | -2.0
Oc1c(Cl)cc(Cl)cc1C=NN=Cc1cc(Cl)cc(Cl)c1O | 0.9 | nt
SMILES | Pf apPOL inh | mHTT CaM bind
CCCNc1nc(C(Cl)(Cl)Cl)nc2ccccc12 | -7.3 | -74.0
CC(C)CC(=O)NC(c1ccccc1)c1ccc2cccnc2c1O (stereo unspecified) | 10.1 | 100.0*
Cc1ccc(OCC(O)CN2CCN(c3ccccc3)CC2)c(C)c1 (stereo unspecified) | 1.9 | 13.8
Cc1cc2[nH]c3c(c2cc1C)CC(NC(=O)C1CCCC1)CC3 (stereo unspecified) | 38.8 | 44.8
Cc1nn(-c2ccc(C(=O)N3CCN(c4ccccn4)CC3)cc2)c2c1C(=O)CCC2 | 1.1 | 13.5
CCOC(=O)C1CCc2sc(NC(=O)C3CN(c4nc5ccccc5s4)C3)nc21 (stereo unspecified) | -1.9 | 39.8
CCN(CC)CCOc1ccccc1[N+](=O)[O-] | -2.5 | -2.2
O=C(Nc1cccc(F)c1)/C(=C/c1ccco1)NC(=O)c1cccs1 | 5.9 | 13.4
CCc1onc(C)c1C1CCCN1C(=O)c1ccc(OC)c(OC)c1 (stereo unspecified) | -1.8 | -6.5
CC1CC(C)CN(S(=O)(=O)c2ccc(F)c(C(=O)NCc3ccccc3Cl)c2)C1 (stereo unspecified) | -1.3 | 0.0
O=C(CSC1CCCC1)N1CCN(c2ccc(-c3ccccn3)nn2)CC1 | -7.2 | 100.1*
COc1cc(N2Cc3ccccc3C2)ccc1C=O | -4.9 | 72.2*
CC12CCC3C(CCC4CCCCC43C)C1CCC2N (stereo unspecified) | -1.2 | 100.0*
Cn1cc2c3c(cccc31)CN(C(=O)c1ccc(Cl)cc1)CC2 | -3.5 | 54.3*
CCCCOc1ccc(C(=O)N(c2ccc(C)c(Cl)c2)C2C=CS(=O)(=O)C2)cc1 (stereo unspecified) | -2.0 | 63.7*
CCOCCc1nnc(NC(=O)c2cccc(Br)c2)s1 | -3.3 | 2.5
CC(C)CC(=O)NC(c1ccc2c(c1)OCO2)c1ccc2cccnc2c1O (stereo unspecified) | -3.6 | 100.0*
Cc1ccc(CN2C(=O)c3ccccc3C2C(=O)NC2CCC(C)CC2)cc1 (stereo unspecified) | -7.3 | 1.0
Cc1ccc(Nc2nc(-c3ccc(F)cc3)cs2)cc1Cl | 4.1 | 63.5*
Cc1cccc(NC(=O)N2CCC(N3CCN(Cc4ccccc4)C3=O)CC2)c1C | -3.6 | 99.9*
Cc1cccc(C)c1NC(=O)CN(C)S(=O)(=O)c1ccc2[nH]c3c(c2c1)CCCC3 | -3.0 | 26.3
COc1cc(C(c2c[nH]c3ccccc23)c2c[nH]c3ccccc23)ccc1O | 6.1 | 100.3*
COc1cccc(C(=O)N2CCC(c3noc(-c4cccc(OC)c4)n3)CC2)c1 | -2.3 | 6.1
CC(C)Sc1ccc(Cc2nnc(NC(=O)Cc3ccc(F)cc3)o2)cc1 | -21.0 | -17.7
Cc1ccccc1Cn1cc(SCC(=O)N2CCCCC2)c2ccccc21 | 2.8 | 86.0*
SMILES | Pf apPOL inh | mHTT CaM bind
COc1ccccc1CNC(=O)C1CCN(S(=O)(=O)c2ccc(Br)s2)CC1 | -2.4 | -5.0
CC(C)c1nnc(NC(=O)CSc2nnc3c4ccccc4n(C)c3n2)s1 | -5.2 | 24.1
CCOC(CCNC(=O)c1cn(C)c(=O)c2cc(OC)c(OC)cc12)OCC | -2.9 | 8.0
COc1cccc(CN2CCCCC2c2nc(C(C)C)no2)c1 (stereo unspecified) | -6.8 | -41.7
O=C(O)c1cc([N+](=O)[O-])c(N2CCN(c3cccc(C(F)(F)F)c3)CC2)c([N+](=O)[O-])c1 | 84.0* | 47.0
Cc1ccc(SCCN2CCN(CCc3ccccc3)CCC2=O)cc1 | -2.5 | 33.9
O=S(=O)(Nc1ccc(S(=O)(=O)Nc2cccc(Cl)c2)cc1)c1ccc(F)cc1 | 0.0 | -0.8
Cn1ccc2c(N3CCCCCC3)cc3c(c21)C1CCC3C1 (stereo unspecified) | -2.8 | 63.1*
NC(=O)c1c(NC(=O)c2ccco2)sc2c1CCC2 | 0.2 | 2.2
Cc1ccc(-c2nc(-c3ccc(C(=O)N4CCCCC4)s3)no2)cc1 | 0.0 | -5.6
CCOc1cc(/C=C(\C#N)c2nc3ccccc3s2)ccc1O | -4.6 | 56.0*
COc1ccc(NS(=O)(=O)c2cc(Br)cc3c2N(C(C)=O)C(C)C3)cc1 (stereo unspecified) | -5.6 | 9.0
Cc1cccc(NC(c2ccc(F)cc2)c2ccc3cccnc3c2O)n1 (stereo unspecified) | 3.7 | 100.0*
Cc1cc(S(=O)(=O)N2CCC3(C2)C(=O)N(C)c2ccccc23)ccc1F (stereo unspecified) | 1.2 | 46.1
CCOc1cc(CN2CCN(Cc3ccccc3[N+](=O)[O-])CC2)ccc1OC | 5.9 | 9.2
Cc1ccc(C)c(NC(=O)Cc2nc(-c3ccccc3)n[nH]2)c1 | -3.0 | -10.2
COc1cc(O)c2c(c1)oc(=O)c1c3cc(O)c(O)cc3oc21 | 51.3* | nt
OC(CNCCc1ccccc1)Cn1c2ccc(Br)cc2c2cc(Br)ccc21 (stereo unspecified) | nt | 100.2*
O=C(COc1ccccc1[N+](=O)[O-])Nc1cc(C(=O)O)cc(C(=O)O)c1 | 1.0 | -6.4
CC1(C)CC(=O)C2=C(C1)N(c1cccc(C(F)(F)F)c1)C(N)=C(C#N)C2c1ccsc1 (stereo unspecified) | -2.1 | 24.0
